# Experiments:
# Conditions in all cases: concentration: 1 μM, replicates: in singlicate; n = 1
# [1] = tested on: AAK1
# [2] = tested on: ABL1-nonphosphorylated
# [3] = tested on: ABL1-phosphorylated
# [4] = tested on: ABL2
# [5] = tested on: ACVR1B
# [6] = tested on: ACVR1
# [7] = tested on: ACVR2A
# 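Note: KINOMEscan kinase panel screen.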
SMILES,%Inh [1] [%],%Inh [2] [%],%Inh [3] [%],%Inh [4] [%],%Inh [5] [%],%Inh [6] [%],%Inh [7] [%]
Cn1ccc2ncnc(Oc3ccc(NC(=O)Nc4ccccc4)cc3)c21,0,26,0,0,0,0,0
COC(=O)c1c(-c2ccccc2)c2cc(OC)ccc2c(=O)n1Cc1ccccc1,22,66,0,12,0,0,0
Cl.O=C(Nc1cccc(-c2nn3ncccc3c2-c2ccnc(Nc3cccnc3)n2)c1)c1c(F)cccc1F [GSK312879],0,0,0,21,0,0,0
Cc1nnc(-c2ccc3occ(-c4ccc(S(C)=O)cc4)c3c2)[nH]1 (stereo not drawn),25,17,0,7,0,0,23
COc1ccc(Nc2nccc(-c3cccc(NC(=O)c4cc5cc(F)ccc5[nH]4)c3)n2)cc1 [GSK1229782],47,85,78,53,0,9,13
O=c1cc(N2CCOCC2)nc2n(Cc3cccc(Cl)c3Cl)ccn12 [GSK2286295],6,0,0,3,0,0,0
COc1ccc(Nc2nccc(NCCNC(=O)Nc3ccccc3F)n2)cc1 [GSK1379901],80,0,1,0,0,21,0
O=C(Nc1n[nH]c2cc(-c3cccc(F)c3F)ccc12)C1CC1 [SB-733894],100,45,40,0,21,24,17
COc1ccc(CNC(=O)NC2CCN(c3ccnc(Nc4cc(OC)c(OC)c(OC)c4)n3)C2)cc1 (stereo not drawn) [GSK1379748],49,0,0,0,0,15,0
Cc1ccc(-c2cc(-c3c[nH]nc3-c3ccccn3)ccn2)cc1 [GW684088],22,35,21,0,65,29,0
O=C(Nc1ccc2c(c1)OCO2)NC1CCN(c2ccnc(Nc3ccc(F)cc3)n2)C1 (stereo not drawn) [GSK1379724],12,0,0,9,0,0,0
Cc1cccc(-c2nc(Nc3ccncc3)c3ccccc3n2)n1 [GW855857],2,39,28,22,94.3,15,24
CC(C)(C)c1ccc(C(=O)Nc2cn3cc(Cl)ccc3n2)cc1,0,35,0,0,0,0,0
Cn1ccc2ncnc(Oc3cccc(C(=O)Nc4ccccc4)c3)c21,22,0,0,0,1,100,0
COc1ccc(C2=C(Nc3cccc(C(=O)O)c3)C(=O)NC2=O)cc1 [SB-390765],4,35,0,1,7,100,0
Cl.NC(=O)c1cccc(Nc2nccc(Nc3ccc(Oc4cccc(Cl)c4)c(Cl)c3)n2)c1 [GW659008],14,0,0,20,0,29,0
COc1ccccc1-c1ccc2c(NC(=O)C3CC3)n[nH]c2n1 [SB-711239],9,0,88,0,18,0,29
Cn1ccc2ncnc(Oc3ccc(Nc4nc5ccccc5[nH]4)cc3)c21,21,45,2,4,0,0,10

# Reference: publication PMC5540273 (PLoS ONE, 2017)
